Experimental findings from PubChem BioAssay (NCATS) are described below.

Test [1] deals with PA-1. The test is described as follows: Primary qHTS to identify gynecologic anti-cancer compounds using libraries of approved drugs and bioactive compounds (AID 1345084). Also: nearly all actives have a fitted effect of over 55% in size. Also: potency is read from the fitted curve at half-maximal effect. Conditions: Gynecologic cancer cell panel viability, ATPlite luminescence, 48 h; series mostly up to 57.5 µM. The procedure, abridged:
(§1)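 In this quantitative HTS, cell killing is estimated from loss of ATP-dependent luciferase light. Cells see five compound concentrations over a 48 h exposure.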
Background: In qHTS, concentration-response curves come from the screen itself.

The test system of test [2] is SKOV3. The description is as above. Conditions: Gynecologic cancer cell panel viability, ATPlite luminescence, 48 h; series mostly up to 57.5 µM. The method in brief:
as §1
A general note: Cellular ATP, detected with luciferase, serves as a proxy for viable cell number.

Test [3] has as its system Tov-21-G. The description is as above. As to conditions: Gynecologic cancer cell panel viability, ATPlite luminescence, 48 h; series mostly up to 57.5 µM. The procedure, abridged:
as §1

Test [4] deals with Tov112D. Described as above. Conditions: Gynecologic cancer cell panel viability, ATPlite luminescence, 48 h; series mostly up to 57.5 µM. The procedure, abridged: as §1
The nature of test [5]: Drug repurposing screens with cells derived from glioblastoma tumor samples (AID 1345199). Also: nearly all actives have a fitted effect of over 40% in size. Also: potency is read from the fitted curve at half-maximal effect. As to activity, negative = cell killing: % is scaled to controls: 0 for no effect and ±100 for the full control effect. As to conditions: GBM patient neurospheres viability, ATP luminescence, 48 h. The method in brief: (§2)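 Four patient lines of CD133+ GBM neurospheres were screened at several concentrations; hits were retested in those lines plus three slower-growing GBM lines, using 48-hour treatment and ATP-based viability.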

In test [6] the test system is astro. Described as above. Conditions: viability, ATP luminescence, 48 h; series mostly up to 45.9 µM. The method in brief:
as §2

The nature of test [7]: qHTS assay to identify inhibitors of the type 1 interferon - major histocompatibility complex class I in skeletal muscle: Counter screen cell viability and HiBit confirmation (AID 1347412). Also: potency is read from the fitted curve at half-maximal effect; nearly all actives have a fitted effect of over 60% in size. As to conditions: iHSKM muscle cells + IFN-b, HiBiT or CellTiter-Glo, 24 h. The method in brief:
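Myoblasts (C25cl48, HLA-B HiBiT) seeded in medium without dexamethasone, IFN-b 4 ng/ml added except unstimulated columns; 1 hr later compounds pinned (12-pt 1:3, top 46 uM final). Incubated 24 hrs, lysed 10 min, luminescence measured.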

A short description of test [8]: qHTS assay for small molecule activators of the human pregnane X receptor (PXR) signaling pathway (AID 720659; call rule not given here; also: 0% is about no effect).
Setting [9] is: at 45.9 µM (top of the series), tumour line B.
The mark [10] stands for this setting: at 45.9 µM (top of the series), tumour line D.
Setting [11] is: at 46.1 µM (top of the series), tumour line C.
Where [12] appears, read: at 46 µM (top of the series), tumour line A.

A number with no mark means an inactive call. Inconclusive results are not listed. Calls of active or inactive are those of the source. Unless noted, calls follow the shape of the dose curve; as a rule, active = well fitted curve in the direction sought with a large enough effect; inconclusive = small, poorly fitted or top-dose-only effect, or another doubt; inactive = no such curve, though single readings can be large; an effect the other way counts as inactive or inconclusive.

For `Nc1c2c(nc3ccccc13)CCCC2O` (stereo unspecified), the Potency entry in test [1], in test [2], in test [3], in test [4] and in test [6] was “inactive” each time. For the same molecule, the activity, negative = cell killing in test [5] (setting [9]) is 4.45%; in test [5] (setting [10]), 4.03%; in test [5] (setting [11]), -7.2%.

With `CC(C)NNC(=O)c1ccncc1`, the Potency entry in test [1], in test [2], in test [3], in test [4] and in test [6] was “inactive” throughout. The activity, negative = cell killing in test [5] (setting [9]) is -11.9%; in test [5] (setting [10]), -16.2%; in test [5] (setting [11]) it was -23.6%.

Consider `CN(C)C/C=C(/c1ccc(Br)cc1)c1cccnc1`, for which the Potency result in test [1], in test [2], in test [3], in test [4] and in test [6] was “inactive” throughout. In addition, in test [5] (setting [9]), the activity, negative = cell killing was -23%. Moreover, in test [5] (tumour line A), the Potency is 31.6 µM (active).

As for `C[n+]1cc2c3c(ccc2c2ccc4cc5c(cc4c21)OCO5)OCO3`, the Potency in test [1] is 5.01 µM (active); in test [2], 3.55 µM (active); in test [3] it was 7.94 µM (active); in test [4] it was 10 µM (active); in test [6], 4.47 µM (active); in test [7] (HiBiT) it was 1.11 µM (active). For the same molecule, the Potency in test [7] (Viability) was 2.22 µM (active).

Regarding `COc1cc(C(=O)OCCCN2CCCN(CCCOC(=O)c3cc(OC)c(OC)c(OC)c3)CC2)cc(OC)c1OC`, the Potency entry in test [1], in test [2] and in test [4] was “inactive” each time. Further, in test [5] (setting [11]), the activity, negative = cell killing is -7.95%. For the same molecule, the results for the Potency in test [5] (tumour line A) and in test [5] (tumour line D) were 3.98 µM (active) and 22.4 µM (active), respectively.

For the molecule `O=C(CCCN1CCC(O)(c2cccc(C(F)(F)F)c2)CC1)c1ccc(F)cc1`, the Potency entry in test [1], in test [2], in test [3], in test [4] and in test [6] was “inactive” each time.

As for `OCCN1CCN(CCCN2c3ccccc3C=Cc3ccccc32)CC1`, the Potency result in test [1], in test [3] and in test [4] was “inactive” each time.

`O=c1[nH]c(=O)n([C@H]2C[C@H](O)[C@@H](CO)O2)cc1Br`: the Potency result in test [1], in test [2], in test [3], in test [4] and in test [6] was “inactive” in each case. The activity, negative = cell killing in test [5] (setting [9]) was -18.1%; in test [5] (setting [10]) it was 7.04%; in test [5] (setting [11]), -12.6%. Further, in test [8], the molecule was called inactive.

Turning to `CN1C[C@H](C(=O)N[C@]2(C)O[C@@]3(O)[C@@H]4CCCN4C(=O)[C@H](Cc4ccccc4)N3C2=O)C[C@@H]2c3cccc4[nH]cc(c34)C[C@H]21`, the Potency result in test [1], in test [2], in test [3], in test [4] and in test [6] was “inactive” in each case. Moreover, the figures for the activity, negative = cell killing in test [5] (setting [9]) and in test [5] (setting [11]) were -29.3% and 4.11%, respectively. Further, the Potency in test [5] (tumour line A) was 10 µM (active).

With `c1cc(CN2CCCCC2)cc(OCCCNc2nc3ccccc3s2)c1`, the Potency result in test [1], in test [3] and in test [4] was “inactive” in each case.

Regarding `CCC(=O)c1ccc2c(c1)N(CCCN(C)C)c1ccccc1S2`, the Potency result in test [1], in test [3] and in test [4] was “inactive” in each case.

On to `CNCCCN1c2ccccc2CCc2ccccc21`, for which the Potency entry in test [1] and in test [3] was “inactive” each time. Besides, the activity, negative = cell killing in test [5] (at 20 µM (top of the series), tumour line C) is 14.5%. In test [5] (tumour line A), the Potency was 8.91 µM (active).

With `O=C(O)CP(=O)(O)O`, the Potency result in test [2], in test [3], in test [4] and in test [6] was “inactive” throughout. Also, the activity, negative = cell killing in test [5] (setting [9]) was -17.9%; in test [5] (setting [10]), 13.7%; in test [5] (setting [12]), -25.2%; in test [5] (setting [11]) it was -15.6%.

On to `OCCN1CCN(CC/C=C2/c3ccccc3Sc3ccc(C(F)(F)F)cc32)CC1`, for which the Potency result in test [3] and in test [4] was “inactive” throughout. Also, the activity, negative = cell killing in test [5] (setting [11]) was -15%. Besides, the Potency in test [5] (tumour line A) was 2 µM (active); in test [6], 31.6 µM (active).

As for `CCN1CCc2nc(N)oc2CC1`, the Potency result in test [1], in test [3], in test [4] and in test [6] was “inactive” each time. For the same molecule, the activity, negative = cell killing in test [5] (setting [9]) is -14.6%; in test [5] (setting [10]) it was -6.92%; in test [5] (setting [11]), -18.3%.

Turning to `COc1ccc2c(c1OC)C(=O)O[C@@H]2[C@H]1c2c(cc3c(c2OC)OCO3)CCN1C`, the Potency result in test [1], in test [3], in test [4] and in test [6] was “inactive” in each case. Moreover, the results for the activity, negative = cell killing in test [5] (setting [9]), in test [5] (setting [10]) and in test [5] (setting [11]) were -11.4%, -14.1% and 1.26%, respectively.

On to `CCCCNc1c(C(=O)OCC)c(C)nc2c1cnn2CC`, for which the Potency entry in test [1], in test [3], in test [4] and in test [6] was “inactive” in each case. The activity, negative = cell killing in test [5] (setting [9]) was -23.3%. In test [5] (tumour line A), the Potency is 12.6 µM (active).

With `COC(=O)C1=C(C)NC(C)=C(C(=O)OCCN(C)Cc2ccccc2)C1c1cccc([N+](=O)[O-])c1` (stereo unspecified), the Potency entry in test [3] is “inactive”. The activity, negative = cell killing in test [5] (setting [11]) was 14.5%. Moreover, the Potency in test [5] (tumour line A) is 8.91 µM (active); in test [5] (tumour line D), 14.1 µM (active).

For the molecule `c1ccc2c(c1)CCCC2C1=NCCN1` (stereo unspecified), the Potency entry in test [1], in test [3], in test [4] and in test [6] was “inactive” throughout. Moreover, the figures for the activity, negative = cell killing in test [5] (setting [9]), in test [5] (setting [10]) and in test [5] (setting [11]) were 0.679%, 3.62% and -14.8%, respectively.

Consider `COc1ccc(CCN(C)CCCC(C#N)(c2cc(OC)c(OC)c(OC)c2)C(C)C)cc1OC` (stereo unspecified), for which the Potency result in test [2], in test [3], in test [4] and in test [6] was “inactive” throughout. In addition, the activity, negative = cell killing in test [5] (setting [9]) is -13.5%; in test [5] (setting [11]) it was -13.9%. The Potency in test [5] (tumour line A) is 14.1 µM (active).

`CCCCCCCC/C=C\CCCCCCCC(=O)NCc1ccc(O)c(OC)c1`: the Potency entry in test [2], in test [4] and in test [6] was “inactive” throughout.

Turning to `COC(=O)C1=C(C)NC(C)=C(C(=O)OC(C)(C)CN(C)CCC(c2ccccc2)c2ccccc2)C1c1cccc([N+](=O)[O-])c1` (stereo unspecified), the Potency entry in test [1], in test [3] and in test [4] was “inactive” in each case. The Potency in test [5] (tumour line A) was 2 µM (active); in test [5] (tumour line C), 5.8 µM (active); in test [5] (tumour line D), 5.01 µM (active).

Consider `C[C@]12CCC(=O)C=C1CC[C@@H]1[C@@H]2C(=O)C[C@@]2(C)[C@H]1CC[C@]2(O)C(=O)CO`, for which the Potency entry in test [2], in test [3], in test [4] and in test [6] was “inactive” throughout. Further, the activity, negative = cell killing was -3.67% in test [5] (setting [9]), -5.79% in test [5] (setting [10]), -18.4% in test [5] (setting [12]) and 4.73% in test [5] (setting [11]).

Take `NC(N)=N/N=C/c1c(Cl)cccc1Cl`: the Potency entry in test [1], in test [3], in test [4] and in test [6] was “inactive” each time. In addition, the activity, negative = cell killing in test [5] (setting [11]) is 0.325%. Moreover, in test [5] (tumour line A), the Potency was 15.8 µM (active).

As to `CC1=NS(=O)(=O)c2cc(Cl)ccc2N1`, the Potency result in test [1], in test [3], in test [4] and in test [6] was “inactive” in each case. Further, the activity, negative = cell killing in test [5] (setting [9]) is -1.9%; in test [5] (setting [10]) it was 2.33%; in test [5] (setting [12]), -21.7%; in test [5] (setting [11]), 8.3%.

Take `C[C@H](CS)C(=O)N1CCC[C@H]1C(=O)O`: the Potency result in test [1], in test [3], in test [4] and in test [6] was “inactive” each time. Further, the activity, negative = cell killing is 1.21% in test [5] (setting [9]), -0.196% in test [5] (setting [10]), -14.4% in test [5] (setting [12]) and -15.5% in test [5] (setting [11]).
